Most compounds without a hit are left out; they make up all but 1.9% or so of the library.
EBNA-1 inhibitor – blocks EBNA-1 binding to DNA | EBNA-1 DNA binding, fluorescence polarization | inhibition, % at 14.8 µM | 300,000 tested, 0.34% active | AID 1950; in the data active means inhibition above about 28%
aDG glyco up – increases alpha dystroglycan glycosylation; 360,000 tested, 0.22% active; activation, % at 10 µM; Pro5-aDG cells, alpha-DG glycosylation AlphaScreen (IIH6); 0% Pro5, 100% B10-LARGE cell signal;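 active means activation of at least 8% versus controls, or a plate z-score of at least 8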;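 further: Pro5 are CHO cells carrying HIG-tagged alpha-DG that lacks glycosylation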
NCF1 inh – inhibitors of human p47phox binding; 220,000 tested, 0.53% active; p47phox/p22phox peptide binding, fluorescence polarization, 2 h; P14598; AID 1274; inhibition, % at 24.7 µM;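 active means inhibition above about 30%, limit read from the data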;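 further: 0% = p47phox with labelled peptide and 100% = labelled peptide alone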
ZTA counter – counter-screen for EBNA-1 inhibitors: inhibitors of Epstein-Barr virus ZTA; inhibition, % at 11 µM; AID 2234; 320,000 tested, 0.15% active; ZTA-DNA binding, fluorescence polarization; in the data active means inhibition above about 33%
PG9 Ab binder – binds the HIV-1 gp120 antibody PG9 | inhibition, % at 6.7 µM | 360,000 tested, 0.43% active | TR-FRET gp120-PG9 antibody binding; in the data active means inhibition above about 8.5%
NR1D1 modulator – Rev-erb alpha (human) modulation; 370,000 tested, 0.79% active; Rev-erbα–FITC-DNA binding, fluorescence polarization, 90 min; P20393; AID 1259318; activity, % at 10 µM;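 active means activity above about 14%, limit read from the data; passing the limit was not always enough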;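 further: 0% = DMSO wells with 35 nM protein and 100% = DMSO wells with 750 nM protein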
Target sequence (P20393 whole entry, looked up): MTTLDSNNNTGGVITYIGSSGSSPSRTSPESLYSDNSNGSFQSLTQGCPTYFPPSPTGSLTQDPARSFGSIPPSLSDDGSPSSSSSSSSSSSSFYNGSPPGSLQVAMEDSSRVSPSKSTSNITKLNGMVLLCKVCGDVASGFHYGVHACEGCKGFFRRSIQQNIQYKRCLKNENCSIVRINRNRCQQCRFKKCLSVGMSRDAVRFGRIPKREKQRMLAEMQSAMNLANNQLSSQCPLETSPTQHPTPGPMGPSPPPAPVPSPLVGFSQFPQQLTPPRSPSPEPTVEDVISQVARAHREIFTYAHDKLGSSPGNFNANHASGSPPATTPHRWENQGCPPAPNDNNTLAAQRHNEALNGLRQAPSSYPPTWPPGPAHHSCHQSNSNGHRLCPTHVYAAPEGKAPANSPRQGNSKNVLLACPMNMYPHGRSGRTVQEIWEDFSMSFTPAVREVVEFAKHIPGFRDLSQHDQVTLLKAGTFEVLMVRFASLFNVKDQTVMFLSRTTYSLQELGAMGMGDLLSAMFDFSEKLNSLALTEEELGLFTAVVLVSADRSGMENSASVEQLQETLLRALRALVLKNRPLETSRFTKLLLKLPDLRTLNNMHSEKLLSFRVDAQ
EBNA-1 inh conf – EBNA-1 (EBV) inhibition, confirmation; inhibition, % at 14.8 µM; shares compounds with EBNA-1 inhibitor; Recombinant EBNA-1 DBD, Cy5-DNA fluorescence polarization; 830 tested, 35% active; AID 2292;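 active means mean inhibition across replicates above a set limit taken from the earlier primary screen, cut at about 28% in these data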;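 further: plate controls were EBNA-1 protein with DMSO for no effect and wells lacking EBNA-1 for full effect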
ZTA counter trip – counter-screen for EBNA-1 inhibitors: Epstein-Barr virus ZTA inhibitors, triplicate | inhibition, % at 11.1 µM | 830 tested, under 10 active | shares compounds with EBNA-1 inhibitor | AID 2328 | Zta-ZRE DNA binding, Cy5 fluorescence polarization;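 active means mean inhibition over triplicates above a set limit taken from the primary EBNA-1 screen, cut at about 37% in these data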;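 further: purified full length Zta protein with Cy5 labeled ZRE DNA probe; 0% = Zta with DMSO and 100% = wells lacking Zta protein; inhibitors lower polarization by freeing the labeled DNA probe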
Active calls of the source: *; x = no result given; + = active, no number.

SMILES	EBNA-1 inhibitor	aDG glyco up	NCF1 inh	ZTA counter	PG9 Ab binder	NR1D1 modulator	EBNA-1 inh conf	ZTA counter trip
CCOC(=O)Cc1cc(=O)[nH]c(/N=C(\N)Nc2ccc(C)cc2C)n1	47*	0	2	5	-2	-5	-2	0
O=C(NCc1ccc(F)c(F)c1)C1C2C=CC3(CN(Cc4ccccc4)C(=O)C13)O2 (stereo not given)	x	x	x	x	x	1	x	x
Cc1cccc(NC(=O)c2ccccc2O)c1C	3	0	-5	-8	-4	-1	x	x
COc1ccc2oc(C(=O)OCC(=O)Nc3ccc(NC(C)=O)cc3)c(C)c2c1	120*	0	x	8	3	-6	167*	-9
CCc1nnc(NC(=O)CSc2ccc(-c3nc4ccccc4[nH]3)cn2)s1	58*	0	-21	14	-2	-14	53*	0
O=C1COc2ccc(C(=O)COC(=O)C3CCN(S(=O)(=O)c4cccs4)CC3)cc2N1	35*	0	-16	16	3	12	18	-2
O=C1CSc2ccc(C(=O)N3CCCC(C(=O)N4CCN(c5ccc(F)cc5)CC4)C3)cc2N1 (stereo not given)	x	x	x	x	x	-9	x	x
Cc1nc2nc(-c3ccccc3)nn2c(C)c1C	+	0	x	-3	2	1	2	-3
COc1ccc2nc3sc(C(=O)NCc4cccs4)c(N)c3cc2c1	31*	x	-13	-4	-3	4	7	17
O=C(Nc1ccc(-c2nc3ccccc3o2)cc1)c1ccc(N2C(=O)C3C4C=CC(C4)C3C2=O)cc1 (stereo not given)	103*	0	-70	28	-2	11	112*	17
Cc1ccc(NC(=S)N/N=C/c2c(C)nn(-c3ccccc3)c2N2CCCC2)cc1	39*	3	7	0	0	-2	-3	-7
N#C/C(=C\c1ccc(N2CCOCC2)o1)C(=O)NCCc1ccccc1	4	0	-4	4	-13	7	x	x
Cc1ccc(-c2csc(NC(=O)COC(=O)c3cccc(S(=O)(=O)N4CCOCC4)c3)n2)cc1	98*	x	1	-6	-1	-2	-3	0
COc1ccc2oc(C(=O)OCC(=O)Nc3cc(S(=O)(=O)N4CCOCC4)ccc3C)c(C)c2c1	62*	0	x	4	3	15	107*	0
O=C(c1ccncc1F)N1CCC(n2nnc3ncccc32)CC1	x	x	x	x	x	-4	x	x
COc1cccc2c1C(=O)c1c(O)c3c(c(O)c1C2=O)CC(O)(C(C)=O)CC3OC1CC(N(C)C)C(O)C(C)O1 (stereo not given)	x	-1	x	x	-9	15	x	x
COc1ccc(S(=O)(=O)N2CCOCC2)cc1NC(=O)c1cccc(Cl)c1	41*	-1	x	9	-2	4	20	-7
CCOC(=O)CC(NC(=O)C1c2ccccc2Oc2ccccc21)c1ccccc1Cl (stereo not given)	102*	0	-5	-6	0	2	4	-21
CCCCN(C)C(=O)c1ccc2c(c1)NC(=O)C(C)(C)O2	x	x	x	x	x	-2	x	x
COc1ccc(/C=C2\SC(=S)N(NS(=O)(=O)c3ccc(C)cc3)C2=O)c(OC)c1	17	0	x	11	-1	-8	x	x
C=CCOC/C=C/C#CCN(Cc1ccc(OC)cc1OC)C(=O)Nc1ccccc1	x	x	x	x	x	6	x	x
Cn1c(=O)c2cc(S(=O)(=O)N3CCN(Cc4ccccc4)CC3)ccc2n(C)c1=O	x	x	x	x	x	1	x	x
O=C(NCCc1ccccc1)OCc1cn(Cc2cc(F)ccc2F)nn1	x	x	x	x	x	2	x	x
CCOC(=O)CC[C@@H]1CC[C@]2(CCCN(C(=O)c3ccc4ccccc4n3)C2)O1	x	x	x	x	x	5	x	x
O=C(CSc1nc2ccccc2c(=O)n1-c1ccccc1)c1cccc([N+](=O)[O-])c1	32*	0	x	6	-1	3	27	0

Bioassay records (PubChem BioAssay)
